Assay results published in PubChem BioAssay AID624331 (National Center for Advancing Translational Sciences (NCATS), 2012).
Results filed as inconclusive are left out. Active and inactive are the calls of the source. Calls follow the shape of the dose curve; as a rule, active = well fitted activation curve with a large enough effect; inconclusive = small, poorly fitted or top-dose-only effect; inactive = no such curve, though single readings can be large or run the other way.

Experiment: qHTS assay for re-activators of p53 using a Luc reporter: Hit Validation with no p53 Expressed; also: 0% is about no effect
Details: p53-null cells, luciferase reporter counter-screen; series mostly up to 46.1 µM; activity change, positive = activation: at the top concentration
How it was run: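 Without p53 expression, cells (1000/well, Opti-MEM + 10% FBS) were exposed 24 h at 37 deg C to compounds in a 1:5 series from 10 mM stock (top 46.1 µM in well). Luminescent signal read 10 min after Amplite addition; actives flag unspecific activation.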

Compound | activity change, positive = activation
CCOC(=S)SCC(=O)Nc1nc(-c2ccc(Br)cc2)cs1 | 25.1% (inactive)
CC1(C)Oc2ccc(NC(=O)C3COc4ccccc4O3)cc2O1 (centres undefined) | 18% (inactive)
CCCCC(=O)N1CCCC(C)C1 (centres undefined) | 20.3% (inactive)
COCCCNC(=O)Nc1ccc(Br)cc1Cl | -16.6% (inactive)
CC(=O)Nc1cccc(C(=O)N/N=C/c2ccccc2F)c1 | 92.9% (inactive)
CCN(CC)C(=O)CSc1ncnc2c(-c3cccs3)nsc12 | 8.65% (inactive)
CCOC(=O)N1CCN(S(=O)(=O)c2ccc(C(=O)NNc3nc4c(C)cc(C)cc4s3)cc2)CC1 | -36.5% (inactive)
COC(=O)Cc1n[nH]c(=S)[nH]c1=O | -10.7% (inactive)
N/C(=N\c1nc2ccccc2o1)NC(=O)c1ccc(F)cc1 | 63.9% (inactive)
Cc1ccc2cc(C#N)c(NCc3ccco3)nc2c1 | -25.2% (inactive)
Cc1cc(C)cc(NC(=O)c2sc3nc(C)cc(C)c3c2N)c1 | 77.9% (inactive)
O=C(NCC(=O)N1CCN(c2ncccn2)CC1)c1ccc(F)cc1 | -6.5% (inactive)
CCOc1ccc(NC(=O)C(c2ccccn2)N(C(=O)CCl)c2ccc(OC)cc2)cc1 (centres undefined) | 0.805% (inactive)
CCc1ccc(NC(=O)c2cnn3ccccc23)cc1 | 30.8% (inactive)
CC1=CN2C(=N)/C(=C/c3ccc(C)o3)C(=O)N=C2S1 | -17.3% (inactive)
O=C(c1cccc(Br)c1)c1coc2ccc(O)cc12 | 46.3% (inactive)
Cc1ccc(-c2nc3ccccc3o2)cc1NC(=O)c1ccc2c(c1)OCO2 | 13.8% (inactive)
Nc1c(C(=O)c2ccc(Cl)cc2)oc2ccccc12 | -3.51% (inactive)
COCCn1c(C)cc(C(=O)CSc2nc3ccccc3s2)c1C | -4.14% (inactive)
